PubChem BioAssay (Tox21)
Results filed as inconclusive are left out. The source made the active and inactive calls. Unless noted, calls follow the shape of the dose curve; as a rule, active = well fitted curve in the direction sought with a large enough effect in the repeat runs; inconclusive = weak or mixed curves; inactive = no such curve, though single readings can be large; an effect the other way counts as inactive or inconclusive.

Assays:
[1] = qHTS assay to identify small molecule agonists of the sonic hedgehog signaling (Shh) pathway (AID 1259368; calls by dose curve;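 also: NIH/3T3-derived 3T3Gli1-Luc cells carrying a stable Gli1-driven firefly luciferase reporter; series mostly up to about 92 µM; nearly all actives have a fitted effect of over 15% in size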)
Summary of the method: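 Steps: seed 3T3 Gli1-Luc cells, incubate 4 hr at 37 C, pin-transfer compounds in DMSO alongside a positive control, incubate 24 hr, add luciferase detection reagent, wait 30 min at room temperature, read luminescence.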

[2] = qHTS assay to identify small molecule antagonists of the sonic hedgehog signaling (Shh) pathway (AID 1259369; calls by dose curve; also: nearly all actives have a fitted effect of over 45% in size)
Summary of the method: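 Inhibition of Shh signalling is measured as reduced Gli1-response-element firefly luciferase output in an NIH/3T3-derived stable reporter clone stimulated with conditioned medium for 24hr.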

[3] = qHTS assay to identify small molecule agonists of the androgen receptor (AR) signaling pathway in the presence of an antagonist - cell viability counter screen (AID 1259379);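 also: MDA-kb2 human breast cancer cells carrying an MMTV luciferase reporter; series mostly up to about 92 µM; nearly all actives have a fitted effect of over 25% in size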
Summary of the method: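 Fluorescence from CellTiter-Fluor, added after 15 hr and read 1 hr later, gave cell viability. Cells were MDA-kb2 exposed to compounds (15 concentrations) in the presence of 3.0uM nilutamide at 37C, 0% CO2.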

[4] = qHTS assay to identify small molecule agonists of the estrogen receptor beta (ER-beta) signaling pathway - cell viability counter screen (AID 1259380); also: nearly all actives have a fitted effect of over 30% in size; also: potency is read from the fitted curve at half-maximal effect
Summary of the method: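 Same-well viability counter screen. Cells: ER-beta-UAS-bla HEK293T, plated 6 hr before compound, in 2% charcoal-stripped FBS. Compound exposure 16 hr, 37C; viability by CellTiter-Glo luminescence after 30 min at room temperature.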

[5] = qHTS assay to identify small molecule antagonists of the estrogen receptor beta (ER-beta) signaling pathway - cell viability counter screen (AID 1259382);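 also: HEK293T cells carrying ER-beta-UAS-bla reporter stimulated with estradiol; series mostly up to about 92 µM; nearly all actives have a fitted effect of over 55% in size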
Summary of the method: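 Following a 6 hr plating period, HEK293T cells carrying a UAS-driven beta-lactamase reporter under ER-beta control received compounds and 1nM E2 (final). After 16 hr at 37C and 2 hr substrate loading, CellTiter-Glo luminescence indicated viability.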

[6] = target: Estrogen receptor (Homo sapiens) (UniProt P03372); experiment: qHTS assay to identify small molecule agonists of the estrogen receptor alpha (ER-alpha) signaling pathway in the presence of an antagonist (AID 1259383; calls by dose curve; also: top concentration of the series differs between compounds; nearly all actives have a fitted effect of over 15% in size)
Sequence of Estrogen receptor (Homo sapiens) (P03372 whole entry, looked up): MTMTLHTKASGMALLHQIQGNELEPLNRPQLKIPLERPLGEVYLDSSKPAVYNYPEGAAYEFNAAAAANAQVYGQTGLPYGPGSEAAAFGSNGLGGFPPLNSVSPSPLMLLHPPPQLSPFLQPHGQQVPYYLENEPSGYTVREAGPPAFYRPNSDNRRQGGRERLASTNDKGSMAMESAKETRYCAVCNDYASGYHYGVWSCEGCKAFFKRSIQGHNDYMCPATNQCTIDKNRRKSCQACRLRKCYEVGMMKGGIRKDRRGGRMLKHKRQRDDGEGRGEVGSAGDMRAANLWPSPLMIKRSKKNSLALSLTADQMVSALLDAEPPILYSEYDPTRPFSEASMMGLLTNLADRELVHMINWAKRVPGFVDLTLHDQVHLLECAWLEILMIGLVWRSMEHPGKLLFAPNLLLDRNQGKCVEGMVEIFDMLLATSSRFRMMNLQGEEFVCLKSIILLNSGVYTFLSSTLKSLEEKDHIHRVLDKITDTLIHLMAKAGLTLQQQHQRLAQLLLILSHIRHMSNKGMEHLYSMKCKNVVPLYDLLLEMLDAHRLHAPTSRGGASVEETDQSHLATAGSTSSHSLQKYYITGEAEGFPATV
Summary of the method: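 Cells are hormone-deprived for 5 days (charcoal-stripped FBS, no phenol red), plated for 24hr, spiked with 10.0nM ICI-182,780, then dosed at 15 concentrations. After 22hr at 37C, ONE-Glo luminescence reports ERE-luciferase activity.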

[7] = qHTS assay to identify small molecule agonists or antagonists of the thyroid stimulating hormone receptor (TSHR) signaling pathway - wild type cell line counter screen (AID 1259384; calls by dose curve)
Summary of the method: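 Counter screen in untransfected Hek293: compounds (15-point titration, triplicate) plus phosphodiesterase inhibitor Ro20-1724 added after 18 h plating; 30 min RT. Intracellular cAMP via competitive d2/cryptate immunoassay, 1 h incubation.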

[8] = target: Thyrotropin receptor (Homo sapiens) (UniProt P16473); experiment: qHTS assay to identify small molecule antagonists of the thyroid stimulating hormone receptor (TSHR) signaling pathway (AID 1259385; calls by dose curve; also: nearly all actives have a fitted effect of over 20% in size)
Sequence of Thyrotropin receptor (Homo sapiens) (P16473 whole entry, looked up): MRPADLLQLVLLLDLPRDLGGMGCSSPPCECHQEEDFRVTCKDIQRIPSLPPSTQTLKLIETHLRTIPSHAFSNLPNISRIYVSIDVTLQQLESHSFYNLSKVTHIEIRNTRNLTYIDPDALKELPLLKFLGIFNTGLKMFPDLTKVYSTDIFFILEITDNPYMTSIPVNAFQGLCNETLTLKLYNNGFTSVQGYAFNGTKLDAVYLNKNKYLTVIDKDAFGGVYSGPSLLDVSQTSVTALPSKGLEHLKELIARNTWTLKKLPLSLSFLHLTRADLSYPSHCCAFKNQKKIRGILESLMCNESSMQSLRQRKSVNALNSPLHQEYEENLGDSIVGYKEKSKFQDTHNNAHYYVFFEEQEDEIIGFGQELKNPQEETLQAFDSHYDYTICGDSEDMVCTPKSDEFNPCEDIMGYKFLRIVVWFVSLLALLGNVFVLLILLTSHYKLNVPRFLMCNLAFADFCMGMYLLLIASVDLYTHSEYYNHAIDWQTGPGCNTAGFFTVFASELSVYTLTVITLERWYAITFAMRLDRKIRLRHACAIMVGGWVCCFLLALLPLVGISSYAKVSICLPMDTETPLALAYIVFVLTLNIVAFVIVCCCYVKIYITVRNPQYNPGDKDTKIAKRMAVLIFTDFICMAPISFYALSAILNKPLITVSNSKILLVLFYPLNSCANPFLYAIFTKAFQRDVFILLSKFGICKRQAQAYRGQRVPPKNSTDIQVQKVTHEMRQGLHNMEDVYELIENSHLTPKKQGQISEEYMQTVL
Summary of the method: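 Antagonist mode: compound-treated TSHR-expressing HEK293 cells were stimulated with 1.5 ng/mL TSH (final) in presence of Ro20-1724 for 30 min at RT. HTRF cAMP detection after 1 h; each compound tested at 15 concentrations, triplicate.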

[9] = qHTS assay to identify small molecule agonists of the estrogen receptor alpha (ER-alpha) signaling pathway in the presence of an antagonist - cell viability counter screen (AID 1259386);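 also: series mostly up to about 92 µM; cells exposed to compounds for 22 h at 37 °C before the viability read; nearly all actives have a fitted effect of over 30% in size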
Summary of the method: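 Cells are starved of estrogens for 5 days in charcoal-stripped serum, seeded for 24hr and co-treated with ICI-182,780 (10.0nM final) and test compounds. After 22hr at 37C, viability is read as CellTiter-Fluor fluorescence.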

[10] = target: Progesterone receptor (Homo sapiens) (UniProt P06401); experiment: qHTS assay to identify small molecule agonists of the progesterone receptor (PR) signaling pathway (AID 1346784; calls by dose curve; also: nearly all actives have a fitted effect of over 30% in size)
Sequence of Progesterone receptor (Homo sapiens) (P06401 whole entry, looked up): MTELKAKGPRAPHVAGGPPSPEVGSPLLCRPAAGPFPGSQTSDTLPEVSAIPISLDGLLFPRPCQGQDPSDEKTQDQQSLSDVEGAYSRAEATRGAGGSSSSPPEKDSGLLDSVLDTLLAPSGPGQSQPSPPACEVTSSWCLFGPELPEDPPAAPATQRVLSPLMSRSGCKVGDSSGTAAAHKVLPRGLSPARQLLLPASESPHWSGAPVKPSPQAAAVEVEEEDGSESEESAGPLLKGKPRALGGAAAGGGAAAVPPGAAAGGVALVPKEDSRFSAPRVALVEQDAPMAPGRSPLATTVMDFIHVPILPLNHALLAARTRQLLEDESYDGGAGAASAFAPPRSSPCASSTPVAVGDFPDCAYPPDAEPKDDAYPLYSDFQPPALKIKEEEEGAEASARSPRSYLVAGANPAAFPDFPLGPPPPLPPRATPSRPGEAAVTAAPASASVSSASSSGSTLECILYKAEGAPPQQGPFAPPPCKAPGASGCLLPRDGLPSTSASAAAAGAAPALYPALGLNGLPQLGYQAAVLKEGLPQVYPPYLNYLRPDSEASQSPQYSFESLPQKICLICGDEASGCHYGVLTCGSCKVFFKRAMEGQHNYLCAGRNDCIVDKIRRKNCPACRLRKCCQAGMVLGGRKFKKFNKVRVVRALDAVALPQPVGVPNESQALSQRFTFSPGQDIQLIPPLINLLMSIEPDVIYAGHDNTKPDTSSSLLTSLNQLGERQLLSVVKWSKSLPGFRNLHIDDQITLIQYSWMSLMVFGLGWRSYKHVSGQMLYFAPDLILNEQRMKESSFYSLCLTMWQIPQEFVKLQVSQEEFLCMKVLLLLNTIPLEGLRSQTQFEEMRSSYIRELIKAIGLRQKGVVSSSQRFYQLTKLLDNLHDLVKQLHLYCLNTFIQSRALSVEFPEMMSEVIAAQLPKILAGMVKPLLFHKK
Summary of the method: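 HEK 293T PR-UAS-bla reporter cells, 2% charcoal-stripped FBS; 6 hr settle at 37C/5% CO2, compound (DMSO) 16 hr, LiveBLAzer B/G FRET substrate 2 hr RT, fluorescence intensity read.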

[11] = qHTS assay to identify small molecule antagonists of the progesterone receptor (PR) signaling pathway - cell viability counter screen (AID 1346798); also: series mostly up to about 92 µM; nearly all actives have a fitted effect of over 50% in size
Summary of the method: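 Luminescence readout (CellTiter-Glo, 30 min, RT) of viability in PR-UAS-bla HEK293T cells exposed to compound and R5020 agonist for 16 hr at 37C, 5% CO2; run in the same wells as the beta-lactamase reporter read.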

[12] = qHTS assay to identify small molecule agonists of the progesterone receptor (PR) signaling pathway - cell viability counter screen (AID 1346799; calls by dose curve; also: nearly all actives have a fitted effect of over 45% in size)
Summary of the method: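 HEK293T PR-UAS-bla, 3,000 cells/well, 2% charcoal-stripped FBS; 6 h settle, compound 16 h at 37C/5% CO2; LiveBLAzer 2 h RT, then CellTiter-Glo 30 min RT, luminescence read.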

[13] = qHTS assay to identify small molecule antagonists of the TGF-beta/Smad signaling pathway - cell viability counter screen (AID 1346824); also: nearly all actives have a fitted effect of over 50% in size
Summary of the method: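 Cytotoxicity counter-screen run in the same wells as the beta-lactamase Smad reporter read: CellTiter-Glo luminescence after 30 min at room temperature. HEK 293T SBE-bla cells had 5 hr compound exposure at 37 C with TGF-beta1 (0.25 ng/mL stock).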

[14] = qHTS assay to identify small molecule agonists of the TGF-beta/Smad signaling pathway - cell viability counter screen (AID 1346829); also: top concentration of the series differs between compounds; nearly all actives have a fitted effect of over 45% in size
Summary of the method: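 Same-well cytotoxicity: CellTiter-Glo added after the 2 hr room-temperature beta-lactamase substrate step, luminescence measured 30 min later; cells had 5 hr of compound at 37 C.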

[15] = qHTS assay to identify small molecule agonists of the TGF-beta/Smad signaling pathway (AID 1346859; active = well fitted activation curve with a large enough effect in the signal ratio in the repeat runs, not every such curve was filed as active; the % refers to the signal ratio; also: series mostly up to about 77 µM)
Summary of the method: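 Read-out: fluorescence at 460 and 530 nm (405 nm excitation) after a 2 hr room-temperature incubation with beta-lactamase FRET substrate. SBE-bla HEK 293T cells had been treated with test compounds for 5 hr at 37 C.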

[16] = target: Thyrotropin-releasing hormone receptor (Homo sapiens) (UniProt P34981); experiment: qHTS assay to identify small molecule antagonists of the thyrotropin-releasing hormone receptor (TRHR) signaling pathway (AID 1346877; active = well fitted inhibition curve with a large enough effect in the repeat runs, not every such curve was filed as active; also: series mostly up to about 51 µM)
Sequence of Thyrotropin-releasing hormone receptor (Homo sapiens) (P34981 whole entry, looked up): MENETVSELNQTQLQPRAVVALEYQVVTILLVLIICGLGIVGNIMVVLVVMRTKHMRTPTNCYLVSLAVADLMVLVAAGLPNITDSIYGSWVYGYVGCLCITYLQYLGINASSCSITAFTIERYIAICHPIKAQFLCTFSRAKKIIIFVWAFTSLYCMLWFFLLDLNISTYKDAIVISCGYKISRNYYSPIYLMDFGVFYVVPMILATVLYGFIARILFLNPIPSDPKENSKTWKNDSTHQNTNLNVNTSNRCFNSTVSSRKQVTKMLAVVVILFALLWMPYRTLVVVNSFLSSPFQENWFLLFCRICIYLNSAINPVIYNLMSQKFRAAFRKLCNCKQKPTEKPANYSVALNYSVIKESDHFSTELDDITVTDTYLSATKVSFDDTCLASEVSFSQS
Summary of the method: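 Cells (TRHR-HEK293) are plated and kept 18 h at 37 °C/5% CO2. A calcium-sensitive dye is added for 2 h, compound follows for 5 min at room temperature, and TRH is then given at 1 nM final.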

[17] = target: Progesterone receptor (Homo sapiens) (UniProt P06401); experiment: qHTS assay to identify small molecule antagonists of the progesterone receptor (PR) signaling pathway (AID 1346795; active = well fitted inhibition curve with a large enough effect in the signal ratio in the repeat runs, not every such curve was filed as active; the % refers to the signal ratio; also: potency is read from the fitted curve at half-maximal effect)
Summary of the method: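 Beta-lactamase reporter, HEK293T PR-UAS-bla line; 2% charcoal-stripped FBS; 6 hr pre-incubation, 37C/5% CO2. Compound + R5020 1 nM final, 16 hr. LiveBLAzer B/G FRET substrate, 2 hr RT; fluorescence intensity read.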
% is scaled to controls: 0 for no effect and ±100 for the full control effect.

Cc1cc2cc3c(C)cc(=O)oc3c(C)c2o1
inactive: outcome [1] | Potency [2] | Potency [3] | Potency [4] | outcome [5] | outcome [6] | outcome [7] | outcome [8] | Potency [9] | Potency [10] | Potency [11] | Potency [12] | outcome [13] | outcome [14] | outcome [15] | outcome [16]

COCCOC(=O)C1=C(C)NC(C)=C(C(=O)OC(C)C)C1c1cccc([N+](=O)[O-])c1 (configuration not stated)
inactive: outcome [1] | Potency [2] | Potency [3] | Potency [4] | outcome [5] | outcome [6] | outcome [7] | outcome [8] | Potency [9] | Potency [11] | outcome [13] | outcome [14] | outcome [15] | outcome [16]
active: Potency [17] 10.6 µM

COc1ccc(S(=O)(=O)N2c3ccc(Cl)cc3[C@@](O)(c3ccccc3Cl)[C@H]2C(=O)N2CCC[C@@H]2C(N)=O)cc1OC
inactive: outcome [1] | Potency [2] | Potency [3] | Potency [4] | outcome [5] | outcome [6] | Potency [10] | Potency [17] | Potency [11] | outcome [13] | outcome [14] | outcome [15] | outcome [16]

C[Si](C)(C)C
inactive: outcome [1] | Potency [2] | Potency [3] | Potency [4] | outcome [5] | outcome [7] | outcome [8] | Potency [9] | Potency [10] | Potency [17] | Potency [11] | outcome [13] | outcome [14] | outcome [15]

CC1=CCC(C(C)C)=CC1
inactive: outcome [1] | Potency [2] | Potency [3] | Potency [4] | outcome [5] | outcome [6] | Potency [9] | Potency [10] | Potency [17] | Potency [11] | Potency [12] | outcome [13] | outcome [14] | outcome [15]

COC(=O)C1CC(=O)C(C(=O)OC)CC1=O (configuration not stated)
inactive: activity change [1] -2.11% [at 8.39 µM] | activity change, negative = inhibition [2] 0.93% [at 8.39 µM] | activity change, negative = cytotoxicity [3] 2.46% [at 8.39 µM] | activity change, negative = cytotoxicity [4] -5.74% [at 8.39 µM] | activity change, negative = cytotoxicity [5] 5.88% [at 8.39 µM] | cAMP activity change [7] 2.64% [at 8.39 µM] | activity change, negative = inhibition [8] 0.232% [at 8.39 µM] | activity change, negative = cytotoxicity [9] 1.85% [at 8.39 µM] | activation [10] 15.8% [at 8.39 µM] | activity change, negative = inhibition [17] 5.34% [at 8.39 µM] | activity change, negative = cytotoxicity [11] 15.1% [at 8.39 µM] | viability change, negative = cytotoxic [13] -4.8% [at 6.97 µM] | activity change, negative = cytotoxicity [14] -0.722% [at 6.97 µM] | activation [15] 5.28% [at 6.97 µM] | activity, negative = inhibition [16] 1.02% [at 4.65 µM]

CN(C)CCOCCO
inactive: outcome [1] | Potency [2] | Potency [3] | Potency [4] | outcome [5] | outcome [6] | outcome [8] | Potency [9] | Potency [10] | Potency [17] | Potency [11] | Potency [12] | outcome [13] | outcome [14] | outcome [16]

CCc1ccc(C=O)cc1
inactive: outcome [1] | Potency [2] | Potency [3] | Potency [4] | outcome [7] | outcome [8] | Potency [9] | Potency [10] | Potency [17] | Potency [12] | outcome [13] | outcome [14] | outcome [15] | outcome [16]

O=C1c2ccccc2C(=O)C1c1ccccc1
inactive: outcome [1] | Potency [2] | Potency [3] | Potency [4] | outcome [5] | outcome [6] | outcome [8] | Potency [9] | Potency [10] | Potency [17] | Potency [11] | Potency [12] | outcome [13] | outcome [14] | outcome [15] | outcome [16]

CO[C@@H]1[C@@H](OC(N)=O)[C@@H](O)[C@H](Oc2ccc3c(O)c(NC(=O)c4ccc(O)c(CC=C(C)C)c4)c(=O)oc3c2C)OC1(C)C
inactive: outcome [1] | Potency [2] | Potency [3] | Potency [4] | outcome [5] | outcome [6] | outcome [7] | outcome [8] | Potency [9] | Potency [10] | Potency [17] | Potency [11] | outcome [13] | outcome [14] | outcome [15] | outcome [16]

On1nnc2ccccc21
active: Potency [4] 1.54 µM
inactive: outcome [1] | Potency [2] | Potency [3] | outcome [6] | outcome [7] | outcome [8] | Potency [9] | Potency [10] | Potency [17] | outcome [13] | outcome [14] | outcome [15]

CN1C(C)(C)CCCC1(C)C
inactive: outcome [1] | Potency [2] | Potency [3] | Potency [4] | outcome [6] | outcome [7] | outcome [8] | Potency [9] | Potency [10] | Potency [12] | outcome [13] | outcome [14] | outcome [15] | outcome [16]

O=C1c2ccccc2C(=O)c2cc(S(=O)(=O)O)ccc21
inactive: outcome [1] | Potency [2] | Potency [3] | Potency [4] | outcome [5] | outcome [6] | outcome [7] | outcome [8] | Potency [9] | Potency [10] | Potency [17] | Potency [11] | outcome [13] | outcome [14] | outcome [15] | outcome [16]

C=Cc1ccccn1
inactive: outcome [1] | Potency [2] | Potency [3] | Potency [4] | outcome [5] | outcome [7] | outcome [8] | Potency [9] | Potency [10] | Potency [17] | Potency [11] | Potency [12] | outcome [13] | outcome [14] | outcome [15] | outcome [16]
